# Only some compounds are listed: those with a hit (about 3.5% of all), similar ones and a draw of the others.
# Pf apPOL inh = Pf-apPOL DNA polymerase inhibition. Recombinant Pf-apPOL, molecular beacon fluorescence, 1.5 h. inhibition, % at 10 µM. hit rate 0.25% among 210,000
# mHTT-CaM PPI inh = inhibitors of human mutant huntingtin-calmodulin interaction. P42858. AlphaScreen His-mHTT/GST-CaM binding, luminescence. inhibition, % at 15 µM. hit rate 3.6% among 190,000;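 further: 0% = both proteins with DMSO and 100% = one protein alone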
# * hit, by the source's call; i = inactive; nt = no result shown; ! = a repeat was not active. No stated cut-off is given here; in the data, active means inhibition above about 50%; inactive means the rest.
SMILES,Pf apPOL inh,mHTT-CaM PPI inh
CC1(C(=O)NCc2ccccc2)CCCN(C(=O)c2ccc(Cl)cc2)C1 (centres undefined),9,-4
O=C1C(c2nc3ccccc3[nH]2)=C(O)c2ccccc21,-4,-8
CC(=O)c1ccc(O)c2c1C1C=CCC1C(c1ccc(Cl)cc1)N2 (centres undefined),-7,64*
COc1ccc(OC)c2sc(N(CCCn3ccnc3)C(=O)Cc3ccccc3)nc12,-8,68*
O=C(Nc1cccc(Cl)c1)C1CCN(c2cncnc2N2CCCC2)CC1,-10,0
Cc1ccc(-c2coc(-c3ccc(N)cc3)n2)c(C)c1,0,59*
CC1=NN(c2ccccc2)C(=O)/C1=C/c1ccc(-c2ccc([N+](=O)[O-])cc2C)o1,-9,1
CC(=O)Nc1nc2nccc(-c3ccccc3)n2n1,-6,-4
COC(=O)Nc1ccc(S(=O)(=O)N2CCC(C(=O)Nc3cccc(OC)c3)CC2)cc1,-3,11
Cc1ccc(C)c(CNC(=O)C2CC(=O)N(c3ccc4oc(C)nc4c3)C2)c1 (centres undefined),-2,-4
Cc1ccc(C(=O)N2CCC(c3ccn4ncc(C(=O)N5CCCC5)c4c3)CC2)cc1,-3,6
CCCCOc1ccc(C(=O)Nc2ccc(N3CCCC3=O)cc2)cc1,3,88*
COc1cc(C(c2cc3c(cc2O)OCO3)N2CCOCC2)cc(OC)c1OC (centres undefined),nt,26
O=C(c1n[nH]c2ccccc12)N1CCc2nc3cc(-c4ccccc4)[nH]n3c(=O)c2C1,5,16
O=C1c2ccccc2C(=O)c2c1cccc2S(=O)(=O)Nc1ccc(Cl)cc1,-3,70*
CCN(CC)CCC(c1cc(OC)c(OC)c(OC)c1)c1c(OC)cc(OC)c2c(C)cc(=O)oc12 (centres undefined),-13,16
Cc1ccc(CN2CCc3ccccc3C2)o1,-1,-4
Cc1cccc(C(=O)N2CCC(CCOc3ccccc3)CC2)c1,-4,-12
CCCCNc1c([N+](=O)[O-])c(=O)sc2ccccc12,-1,-1
NC(=O)c1oc2ccccc2c1NC(=O)C12CC3CC(CC(C3)C1)C2,6,100*
O=C(Nc1ccc(-c2nc3ccccc3s2)c(O)c1)c1ccccc1,97*,-13
CCC(=O)Nc1cccnc1-c1ccc(C(=O)Nc2ccccc2OC)cc1,2,4
COc1ccc(C2/C=C\CN[C@@H](Cc3ccccc3)C(=O)N2Cc2ccc(F)cc2)cc1 (some centres undefined),0,64*
Cc1ccc(NC(=O)N2CC3CCCN3c3ccccc32)cc1 (centres undefined),-3,59*
CCN1C(=O)Cc2ccccc2C1C(=O)NCc1cccs1 (centres undefined),-1,-2
SMILES,Pf apPOL inh,mHTT-CaM PPI inh
Cc1cc(C)c(OCC(=O)NCCc2ccccc2)c(C)c1,8,-20
CC(C)(C)C(=O)NC(Nc1ncccn1)C(Cl)(Cl)Cl (centres undefined),-3,-12
CN1CC(c2nc(-c3ccncc3)n[nH]2)C2(CCN(C(=O)c3cccn3C)CC2)C1 (centres undefined),0,9
O=C1NC(=Nc2ccccc2Cl)S/C1=C/c1ccc([N+](=O)[O-])o1,10,60*
COc1cc2c(cc1OC)C(COc1ccccc1OC)N(C(=O)c1ccccc1OC)CC2 (centres undefined),-6,37
O=C(CCN1CCCC1)Nc1cccc(Br)c1,-3,-4
CCOc1ccc2sc(C=NCc3ccc(OC)cc3)c(O)c2c1,0,55*
Cc1ccccc1CNC(=O)c1ccc2c(c1)nc1n2CCN(C(C)C)C1=O,1,0
Cc1nc(C(=O)Nc2ccc(Oc3ccccc3)cc2)c(C)n1C1CCN(C)CC1,-6,82*
CCc1ccc(-n2[nH]c3c(cnc4ccc(C(=O)NC(C)C)cc43)c2=O)cc1,-4,-5
CCCC(=O)Nc1c(-c2ccc(C)cc2)nc2cc(C)ccn12,1,15
COc1ccc(C=C2Oc3c(ccc4c3CN(Cc3ccncc3)CO4)C2=O)cc1,-22,58*
C/C(=N/NC(=O)c1ccoc1C)c1ccco1,nt,i
O=c1cc(N2CCOCC2)[nH]n1-c1ccc([N+](=O)[O-])cc1,7,37
COc1cccc(OC)c1C(=O)N1CCCC1c1ccc(F)cc1 (centres undefined),-4,4
COc1cc2c(cc1OC)C(C(=O)Nc1ccc(F)c(Cl)c1)C(c1cccnc1)N(C)C2=O (centres undefined),-11,13
CCOc1ccccc1CNC(=O)c1cc(NC(C)=O)cc2nc(C)ccc12,5,40
COCC(=O)Nc1n[nH]c(C)c1-c1ccc(Br)cc1,-2,-2
O=[N+]([O-])c1cccc(N2COc3ccc(Cl)cc3C2)c1,1,54*
CCc1nn(-c2ccc(OC)cc2)c(CC)c1C(=O)N1CCOCC1,0,1
COc1ccc(-c2csc(NC(=O)c3cccs3)n2)cc1,-5,3
CC1=C(C(=O)Nc2cccc(C(F)(F)F)c2)C(c2ccccn2)C2=C(CC(C)(C)CC2=O)N1 (centres undefined),-9,-2
CCN(CC)c1ccc(Nc2nc(-c3ccccc3)cs2)cc1,3,80*
O=C(CCN1CCCCC1)Nc1c(-c2ccccc2)c2cc(Br)ccc2[nH]c1=O,-9,99*
